Source: ChEMBL document CHEMBL4513136, “CO-ADD screening of CSIC (Spain) compounds”
Potency and affinity values are given separately.

Experiments:
Klebsiella pneumoniae = conditions: Concentration 32 ug.mL-1; ASSAY_TEST Inhibition of Bacterial Growth; detection method Absorption (OD600); MEDIA CAMHB; plate type 384well; NBS; CORNING #3640; time 18 hr
Candida albicans = conditions: 32 ug/mL
Cryptococcus neoformans = conditions: Concentration 32 ug.mL-1; ASSAY_TEST Inhibition of Fungal Growth; detection method Resazurin; Absorption (OD600-OD570); plate type 384well; NBS; CORNING #3640

Compound | Inhibition (Klebsiella pneumoniae) | Inhibition (Candida albicans) | Inhibition (Cryptococcus neoformans)
COc1ccc(CN2C(=O)C(C)C2(Cc2cn(C(=O)OC(C)(C)C)c3ccccc23)C(=O)OC(C)(C)C)cc1 (stereo not drawn) | 15.95% | 7.68% | -81.49%
COc1ccc(OC)c(C(=O)/C=C/c2c[nH]c3ccc(OC)cc23)c1 | 2.62% | 3.54% | -74.27%
COc1ccccc1/C=C/C(=O)c1cc(OC)c(OC)cc1OC | 12.89% | 3.46% | -68.54%
COc1ccc(OC)c(CC(=O)Nc2cc(OC)ccc2OC)c1 | 5.13% | 6.79% | -78.53%
COC(=O)c1c(C(Cc2ccccc2)NC(=O)OCc2ccccc2)[nH]c2ccccc12 (stereo not drawn) | 2.35% | 0.58% | -63.52%
COc1ccc(OC)c(NC(=O)Nc2ccc(OC)cc2OC)c1 | 6.68% | -0.5% | -79.12%
COc1ccc(OC)c(C(=O)CCc2ccc(O)cc2)c1 | 3.34% | 1.55% | -66.83%
O=C(Cc1cc(O)ccc1O)Nc1cc(O)ccc1O | 9.18% | 0.34% | -2.68%
COc1ccc(C(=O)/C=C/c2ccc(OC)cc2OC)cc1 | -4.58% | 9.33% | -93.49%
COC(=O)C1(Cc2ccc(OCc3c(Cl)cccc3Cl)cc2)C(C)C(=O)N1Cc1ccc(OC)cc1 (stereo not drawn) | 5.7% | 7.8% | -62.93%
COc1ccc(NC(=O)Cc2cc(OC)ccc2OC)cc1 | 9.76% | 1.24% | -67.4%
O=C(Nc1ccc(O)cc1O)Nc1cc(O)ccc1O | 9.23% | -2.25% | 15.83%
O=C(/C=C/c1ccccc1O)c1cc(O)c(O)cc1O | 21.23% | 6.47% | -81.74%
O=C(/C=C/c1c[nH]c2ccc(O)cc12)c1cc(O)ccc1O | 6.02% | 4.1% | -105.31%
O=C(CCc1ccc(O)cc1O)c1cc(O)ccc1O | 10.96% | 3.81% | -52.63%
CC1C(=O)N(Cc2ccc(OCCN3CCOCC3)cc2)C1(Cc1ccccc1)C(=O)O (stereo not drawn) | 2.32% | 1.79% | -59.46%
COc1ccc(OC)c(-c2cn(-c3ccc(OC)c(OC)c3)nn2)c1 | -16.63% | 10.9% | -110.55%
O=C(Cc1cc(O)ccc1O)Nc1ccc(O)cc1 | 12.9% | 2.83% | -32.05%
COc1ccc(OC)c(C(=O)/C=C/c2ccccc2O)c1 | -4.68% | 16.8% | -71.16%
O=C(OCc1ccccc1)N1C(=O)C(c2ccccc2NC(=O)C(F)(F)F)=C(O)C1Cc1ccccc1 (stereo not drawn) | 7.86% | 0.9% | -95.18%
O=C(Cc1cc(O)ccc1O)Nc1ccc(O)cc1O | 6.35% | 4.45% | -73.31%
Oc1ccc(-n2cc(-c3cc(O)ccc3O)nn2)cc1 | 10.3% | 1.72% | -19.32%
COc1ccc(OC)c(C(=O)CCc2ccccc2O)c1 | 4.74% | 4.16% | -73.15%
COc1ccc(OC)c(CC(=O)Nc2ccc(OC)cc2OC)c1 | 9.85% | 16.6% | -87.08%
Oc1ccc(O)c(-c2cn(-c3ccc(O)c(O)c3)nn2)c1 | -0.99% | 3.17% | -118.29%
COc1ccc(OC)c(C(=O)/C=C/c2ccc(O)cc2)c1 | -6.02% | 2.83% | -65.46%
